Experimental data as given in PubChem BioAssay AID651640 (Broad Institute, 2012).
In all, about 350,000 compounds went through this assay and about 6,000 (1.7%) were called active. Roughly 5% stayed inconclusive and do not appear here. Many of the other results were omitted from the sample, so actives are more common in it than they were. Values without a mark were called inactive. Cut-off read from the data, not from the text of the source: active = CPE inhibition above about 20% (passing the limit was not always enough); inconclusive = no clear call, values can overlap the other calls; tested in BHK-21 cells.

Assay: inhibitors of DENV2 cytopathic effect, primary screen, cell-based, plate reader, single concentration (AID 651640);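 note: 0% = median of neutral control wells and 100% = median of positive control wells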
Details: DENV2-infected cells, cytopathic effect rescue, at 9.99 µM, stronger effect = higher value

Q: With `O=C(C[C@@H]1C[C@@H]2c3cc(NC(=O)CC4CC4)ccc3O[C@@H]2[C@@H](CO)O1)NCCN1CCCCC1` as the molecule, how does the CPE inhibition read?
A: The CPE inhibition was 1.09%.

Q: For `COC(=O)[C@]12CCCCC=C1N(Cc1ccc(Cl)cc1Cl)C(=O)[C@H](CC(=O)NCc1cccc3ccccc13)C2`, which CPE inhibition is on record?
A: The CPE inhibition was -2.75%.

Q: Which CPE inhibition does the source give for `CCOC(=O)N1CCN(Cc2nc3cc(NC(C)=O)ccc3n2C)CC1` here?
A: Its CPE inhibition is -3.68%.

Q: For `O=C(c1ccccn1)N1CC2(C1)[C@@H](c1ccccc1)[C@@H](CO)N2C(=O)C1CCCCC1`, which CPE inhibition is on record?
A: Its CPE inhibition is 4.48%.

Q: Which CPE inhibition does the source give for `C[C@@H]1CN([C@H](C)CO)C(=O)c2cc(NC(=O)c3ccncc3)ccc2O[C@H]1CN(C)Cc1ccc(Oc2ccccc2)cc1` here?
A: Its CPE inhibition is -0.0445%.

Q: With `CCOC(=O)c1cccc(NC(=O)CN2C(=O)C3CC=CCC3C2=O)c1` (centres undefined) as the molecule, how does the CPE inhibition read?
A: Its CPE inhibition is 76% (active).

Q: Which CPE inhibition does the source give for `CCCNC(=O)[C@H]1[C@H](CO)[C@H]2Cn3c(cccc3=O)[C@H]2N1Cc1ccccc1Cl` here?
A: Its CPE inhibition is 140% (active).

Q: With `CSc1ccc(Oc2cccc3c2S(=O)(=O)N([C@H](C)c2ccccc2)C[C@@H](COCc2ccccc2)O3)cc1C` as the molecule, how does the CPE inhibition read?
A: Its CPE inhibition is 12%.

Q: For `CCC(=O)N(C)C[C@H]1Oc2ncc(C#Cc3cccnc3)cc2C(=O)N([C@H](C)CO)C[C@H]1C`, which CPE inhibition is on record?
A: Its CPE inhibition is 4.92%.

Q: For `CN1OC[C@@H]2CN(C(=O)c3cccnc3)[C@H](c3ccc(N4CCCCC4)cc3)C[C@@H]21`, which CPE inhibition is on record?
A: The CPE inhibition was 42.6% (active).

Q: For `C[C@@H]1CN([C@H](C)CO)C(=O)c2cc(C#CCC3CCCC3)cnc2O[C@H]1CN(C)Cc1ccccn1`, which CPE inhibition is on record?
A: Its CPE inhibition is 15.8%.

Q: Which CPE inhibition does the source give for `CCCNC(=O)N1CCC2(CC1)CN(Cc1ccccc1)[C@H](CO)c1[nH]c3cc(OC)ccc3c12` here?
A: Its CPE inhibition is 8.24%.

Q: Which CPE inhibition does the source give for `Cc1ccc(C(=O)C(=S)N2CCOCC2)cc1` here?
A: The CPE inhibition was 41.4% (active).

Q: For `C/C=C/c1cnc2c(c1)C(=O)N([C@@H](C)CO)C[C@@H](C)[C@H](CN(C)C(=O)c1cnccn1)O2`, which CPE inhibition is on record?
A: Its CPE inhibition is -1.7%.

Q: With `Cc1ccccc1C1=NC(C(F)(F)F)(C(F)(F)F)c2c(n(-c3ccc(F)cc3)c(=O)[nH]c2=O)N1` as the molecule, how does the CPE inhibition read?
A: The CPE inhibition was 22.3% (active).

Q: For `N#Cc1cccc(-c2ccc([C@H]3[C@@H](CO)N[C@@H]3CNC(=O)C3CCC3)cc2)c1`, which CPE inhibition is on record?
A: Its CPE inhibition is -1.99%.

Q: For `CC(C)C#Cc1ccc2c(c1)O[C@@H](CN(C)C(=O)Nc1ccccc1)[C@H](C)CN([C@H](C)CO)S2(=O)=O`, which CPE inhibition is on record?
A: The CPE inhibition was -2.16%.

Q: For `Cc1ccc(S(=O)(=O)Nc2ccc3c(c2)C(=O)N([C@@H](C)CO)C[C@@H](C)[C@@H](CN(C)Cc2ccncc2)O3)cc1`, which CPE inhibition is on record?
A: Its CPE inhibition is 2.98%.

Q: Which CPE inhibition does the source give for `Cc1cc(F)ccc1S(=O)(=O)Nc1ncnc2scc(-c3ccc(F)cc3)c12` here?
A: Its CPE inhibition is 46.8% (active).

Q: Which CPE inhibition does the source give for `COc1ccc(S(=O)(=O)N2C[C@@H](O)COC[C@H]3O[C@H](CC(=O)N[C@H]4CCN(Cc5ccccc5)C4)CC[C@@H]32)cc1` here?
A: The CPE inhibition was 13.5%.

Q: With `COc1ccc(CN(C)C[C@H]2Oc3ccc(NC(=O)CCN4CCOCC4)cc3C(=O)N([C@@H](C)CO)C[C@H]2C)cc1` as the molecule, how does the CPE inhibition read?
A: Its CPE inhibition is 8.91%.

Q: For `CCCCN1CC(C)(C)[C@H](CC(=O)Nc2ccc(Br)cc2)C1=O`, which CPE inhibition is on record?
A: The CPE inhibition was 6.43%.

Q: For `C[C@H]1CN([C@@H](C)CO)S(=O)(=O)c2ccc(-c3ccncc3)cc2O[C@H]1CN(C)S(C)(=O)=O`, which CPE inhibition is on record?
A: Its CPE inhibition is 8.89%.

Q: With `C[C@@H]1CN([C@@H](C)CO)C(=O)c2cccc(NC(=O)Nc3ccc4c(c3)OCO4)c2O[C@@H]1CN(C)C(=O)Nc1ccc(F)cc1` as the molecule, how does the CPE inhibition read?
A: Its CPE inhibition is 16.1%.

Q: Which CPE inhibition does the source give for `Cc1ccc(S(=O)(=O)Nc2cccc3c2O[C@H](CN(C)CC2CCCCC2)[C@H](C)CN([C@H](C)CO)C3=O)cc1` here?
A: The CPE inhibition was -0.201%.

Q: With `C[C@@H]1CN([C@H](C)CO)C(=O)c2cc(NC(=O)CCN3CCOCC3)ccc2O[C@H]1CN(C)Cc1ccc(Oc2ccccc2)cc1` as the molecule, how does the CPE inhibition read?
A: The CPE inhibition was 25.3% (active).

Q: Which CPE inhibition does the source give for `COc1ccccc1NC(=O)N1C[C@H]2[C@@H](c3ccccc31)[C@H](CO)N2Cc1ccc2c(c1)OCO2` here?
A: The CPE inhibition was 55.6% (active).

Q: Which CPE inhibition does the source give for `C[C@@H]1CN([C@@H](C)CO)C(=O)c2cc(C#Cc3ccncc3)cnc2O[C@@H]1CN(C)C(=O)CN(C)C` here?
A: Its CPE inhibition is -5.91%.

Q: Which CPE inhibition does the source give for `COc1ccc(-c2ccc(C3[C@@H]4CN(S(=O)(=O)c5cn(C)cn5)C[C@H]3N4)cc2)cc1` (some centres undefined) here?
A: Its CPE inhibition is 1.06%.

Q: For `C[C@H](CO)N1C[C@H](C)[C@@H](CN(C)S(=O)(=O)c2cccs2)Oc2ccc(NC(=O)Nc3ccc(C(F)(F)F)cc3)cc2CC1=O`, which CPE inhibition is on record?
A: Its CPE inhibition is 3.14%.

Q: Which CPE inhibition does the source give for `CC(C)NC(=O)N(C)C[C@H]1OCCCC[C@H](C)Oc2ccc(NC(=O)CCC(F)(F)F)cc2C(=O)N([C@H](C)CO)C[C@H]1C` here?
A: Its CPE inhibition is 7.36%.

Q: With `CN1c2ccc(-c3ccc(F)cc3)cc2[C@@H]2[C@@H](CCN2S(=O)(=O)c2ccc(F)cc2)[C@@H]1CO` as the molecule, how does the CPE inhibition read?
A: The CPE inhibition was -22.1%.

Q: With `Cc1ccc(S(=O)(=O)N2[C@@H](c3ccccc3F)C(C(=O)O)=CC[C@H]2c2ccc(Cl)cc2)cc1` as the molecule, how does the CPE inhibition read?
A: Its CPE inhibition is -10.7%.

Q: With `O=C(C1CCCC1)N1[C@H](CO)[C@@H](c2ccccc2)C12CN(CCC(F)(F)F)C2` as the molecule, how does the CPE inhibition read?
A: The CPE inhibition was -3.05%.

Q: For `O=C(Nc1cc(F)ccc1F)N1CCCCN2[C@H](C1)[C@H](c1ccc(-c3cccnc3)cc1)[C@@H]2CO`, which CPE inhibition is on record?
A: Its CPE inhibition is -2.73%.

Q: With `COCC(=O)N(C)C[C@@H]1Oc2ncc(C#C[C@H](C)O)cc2C(=O)N([C@@H](C)CO)C[C@@H]1C` as the molecule, how does the CPE inhibition read?
A: The CPE inhibition was -2.59%.

Q: Which CPE inhibition does the source give for `C[C@H](CO)N1C[C@H](C)[C@H](CN(C)Cc2cncnc2)Oc2cc(-c3ccccc3F)ccc2S1(=O)=O` here?
A: The CPE inhibition was -2.27%.

Q: With `O=C(c1cccc(F)c1)N1C[C@H]2[C@@H](c3ccccc31)[C@@H](CO)N2C(=O)Cc1ccccc1` as the molecule, how does the CPE inhibition read?
A: Its CPE inhibition is -5.94%.

Q: With `O=C(N[C@H](Cc1ccccc1)C(=O)N1CCCN(Cc2cccs2)CC1)[C@H]1O[C@@H](n2ccc(=O)[nH]c2=O)[C@H](O)[C@@H]1O` as the molecule, how does the CPE inhibition read?
A: Its CPE inhibition is -10.6%.

Q: For `C[C@@H]1CN([C@@H](C)CO)C(=O)c2cc(NC(=O)Nc3ccc4c(c3)OCO4)ccc2O[C@@H]1CN(C)C(=O)Nc1ccc2c(c1)OCO2`, which CPE inhibition is on record?
A: The CPE inhibition was -0.429%.

Q: Which CPE inhibition does the source give for `O=C(C[C@@H]1C=C[C@@H](NC(=O)c2ccccc2)[C@H](CO)O1)NCCc1ccncc1` here?
A: The CPE inhibition was -5.54%.

Q: With `C[C@@H]1CN([C@H](C)CO)C(=O)c2cc(NC(=O)Nc3cccc4ccccc34)ccc2O[C@@H](C)CCCCO[C@H]1CN(C)S(=O)(=O)c1cccs1` as the molecule, how does the CPE inhibition read?
A: The CPE inhibition was -15.6%.

Q: With `OC[C@H]1[C@H](c2ccc(-c3cccnc3)cc2)[C@H]2CN(Cc3ccccn3)CCCCN21` as the molecule, how does the CPE inhibition read?
A: The CPE inhibition was 3.13%.

Q: For `COc1ccc(CC(=O)Nc2nc(-c3ccc(F)c(F)c3)cs2)cc1OC`, which CPE inhibition is on record?
A: Its CPE inhibition is -4.33%.
